We go through 40 molecules from the supplement of paper PMC4206461.

Values without a mark were called inactive.

The subject of this assay is Pseudomonas aeruginosa PA14 wild type. Briefly: respiration area under curve with compound as sole nitrogen source, 24 h (OmniLog AUC (arbitrary units)); higher = more respiration / better utilisation as nitrogen source, active = 2000 or more. As for the experimental part:
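Biolog Phenotype MicroArray plates PM6-PM8: each di/tripeptide is the sole nitrogen source (IF-0 medium with succinate/ferric citrate and dye mix A). Tetrazolium reduction was read in the OmniLog every 15 min for 24 h at 37°C and summarised as area under the respiration curve (arbitrary units). The paper counts values below 2000 as no respiration and above 8000 as solid respiration. Replicate datasets are averaged.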
On to `CC(C)[C@H](NC(=O)[C@@H](N)CC(=O)O)C(=O)O` (plate: PM6), for which the “respiration area under curve” value is 4290 (active).

As for `C[C@H](NC(=O)[C@@H](N)Cc1c[nH]c2ccccc12)C(=O)O` (plate: PM7), the “respiration area under curve” value is 5630 (active).

On to `CC(C)C[C@H](NC(=O)CN)C(=O)O` (plate: PM6), for which the “respiration area under curve” value was 1880.

With `N[C@@H](CO)C(=O)N[C@@H](Cc1ccc(O)cc1)C(=O)O` (plate: PM7), the “respiration area under curve” value was 6130 (active).

As for `O=C(O)[C@@H]1CCCN1C(=O)[C@@H]1CCCN1` (plate: PM7), the “respiration area under curve” value was 10500 (active).

For `N[C@@H](CC(=O)O)C(=O)NCC(=O)O` (plate: PM8), the “respiration area under curve” value is 4290 (active).

In the case of `CC[C@H](C)[C@H](N)C(=O)N[C@@H](Cc1ccccc1)C(=O)O` (plate: PM6), the “respiration area under curve” value was 2830 (active).

For the molecule `C[C@H](N)C(=O)N[C@@H](CO)C(=O)O` (plate: PM6), the “respiration area under curve” value is 9550 (active).

As to `O=C(O)[C@H](CO)NC(=O)[C@@H]1CCCN1` (plate: PM8), the “respiration area under curve” value was 8750 (active).

On to `NC(=O)C[C@H](NC(=O)[C@@H]1CCCN1)C(=O)O` (plate: PM8), for which the “respiration area under curve” value was 12900 (active).

For the molecule `NCC(=O)N[C@@H](Cc1ccc(O)cc1)C(=O)O` (plate: PM6), the “respiration area under curve” value is 2560 (active).

In the case of `O=C(O)CC(NC(=O)C1CCCN1)C(=O)O` (stereo not given) (plate: PM7), the “respiration area under curve” value was 4460 (active).

Take `CSCC[C@H](NC(=O)[C@@H](N)CO)C(=O)O` (plate: PM7): the “respiration area under curve” value is 4420 (active).

For `C[C@H](NC(=O)CN)C(=O)O` (plate: PM6), the “respiration area under curve” value was 4610 (active).

`N[C@@H](Cc1ccc(O)cc1)C(=O)N[C@@H](CCC(=O)O)C(=O)O` (plate: PM7): the “respiration area under curve” value was 4890 (active).

For `C[C@H](NC(=O)[C@@H](N)CO)C(=O)O` (plate: PM7), the “respiration area under curve” value is 10900 (active).

Turning to `NC(N)=NCCC[C@H](NC(=O)[C@@H](N)Cc1c[nH]c2ccccc12)C(=O)O` (plate: PM7), the “respiration area under curve” value was 13500 (active).

Regarding `C[C@H](NC(=O)CNC(=O)CN)C(=O)O` (plate: PM8), the “respiration area under curve” value was 11300 (active).

For `NCC(=O)N[C@@H](Cc1c[nH]c2ccccc12)C(=O)O` (plate: PM6), the “respiration area under curve” value was 755.

Turning to `CC(C)C[C@H](N)C(=O)N1CCC[C@H]1C(=O)O` (plate: PM8), the “respiration area under curve” value is 9370 (active).

On to `CC(C)[C@H](N)C(=O)N[C@@H](Cc1ccccc1)C(=O)O` (plate: PM8), for which the “respiration area under curve” value is 6560 (active).

Turning to `CSCCC(NC(=O)C(N)CC(C)C)C(=O)O` (stereo not given) (plate: PM6), the “respiration area under curve” value is 3040 (active).

With `CC(C)[C@H](NC(=O)[C@@H](N)CC(N)=O)C(=O)O` (plate: PM6), the “respiration area under curve” value was 7030 (active).

For the molecule `NCC(=O)N1CCC[C@H]1C(=O)O` (plate: PM6), the “respiration area under curve” value was 9130 (active).

In the case of `NCC(=O)N[C@@H](Cc1ccccc1)C(=O)N[C@@H](Cc1ccccc1)C(=O)O` (plate: PM8), the “respiration area under curve” value is 8980 (active).

Turning to `C[C@H](N)C(=O)N1CCC[C@H]1C(=O)O` (plate: PM6), the “respiration area under curve” value is 12000 (active).

With `CC(C)C[C@H](NC(=O)[C@@H](C)N)C(=O)O` (plate: PM8), the “respiration area under curve” value is 626.

`N[C@@H](CCC(=O)O)C(=O)N[C@@H](Cc1ccc(O)cc1)C(=O)O` (plate: PM6): the “respiration area under curve” value was 1140.

Consider `C[C@H](N)C(=O)N[C@@H](Cc1ccccc1)C(=O)O` (plate: PM6), for which the “respiration area under curve” value is 7710 (active).

As for `N[C@@H](Cc1c[nH]c2ccccc12)C(=O)NCC(=O)O` (plate: PM7), the “respiration area under curve” value is 3340 (active).

For `N[C@@H](CO)C(=O)N[C@@H](CC(=O)O)C(=O)O` (plate: PM8), the “respiration area under curve” value was 4090 (active).

With `CC[C@H](C)[C@H](N)C(=O)N[C@@H](CCC(N)=O)C(=O)O` (plate: PM6), the “respiration area under curve” value is 7450 (active).

As for `N[C@@H](Cc1ccc(O)cc1)C(=O)NCC(=O)O` (plate: PM7), the “respiration area under curve” value is 9630 (active).

With `N[C@@H](CO)C(=O)NCC(=O)O` (plate: PM7), the “respiration area under curve” value is 8430 (active).

As for `CC(C)C[C@H](N)C(=O)N[C@@H](C)C(=O)O` (plate: PM6), the “respiration area under curve” value is 9330 (active).

Turning to `CC(C)C(N)C(=O)NC(CO)C(=O)O` (stereo not given) (plate: PM8), the “respiration area under curve” value was 9530 (active).

`NC(N)=NCCC[C@H](NC(=O)[C@@H]1CCCN1)C(=O)O` (plate: PM8): the “respiration area under curve” value is 12100 (active).

Consider `NC(=O)CC[C@H](N)C(=O)NCC(=O)O` (plate: PM6), for which the “respiration area under curve” value is 7270 (active).

As for `N[C@@H](CC(=O)O)C(=O)N[C@@H](Cc1ccccc1)C(=O)O` (plate: PM6), the “respiration area under curve” value is 3070 (active).

For the molecule `NC(=O)CC[C@H](NC(=O)[C@@H](N)CCCN=C(N)N)C(=O)O` (plate: PM6), the “respiration area under curve” value was 9850 (active).
